Assay results taken from PubChem BioAssay AID1508621 (National Center for Advancing Translational Sciences (NCATS), 2021).
Inconclusive results are not listed. Entries that show only a call come without a potency. Activity calls are given as the source filed them. The call rests on the fitted dose curve; in most records, active means well fitted inhibition curve with a large enough effect; inconclusive means small, poorly fitted or top-dose-only effect; inactive means no such curve, though single readings can be large or run the other way.

Assay: Confirmatory qHTS for Identification of Small Molecule Inhibitors of Huntingtin Promoter Activity; further: nearly all actives have a fitted effect of over 65% in size
Details: HEK293 HTT promoter firefly luciferase reporter, 24 h; series mostly up to 57.5 µM
Description: Assay Provider: Russell L. Margolis M.D.
Department Neurology, Johns Hopkins University School of Medicine, Baltimore, MD
Huntington's Disease (HD) is a neurodegenerative disorder caused by a CAG repeat expansion in exon 1 of huntingtin (HTT). While there are currently no disease-modifying treatments for HD, recent efforts have focused on development of nucleotide-based therapeutics to lower HTT expression. As an alternative to siRNA or oligonucleotide methods, we hypothesized that suppression of HTT expression might be accomplished by small molecules that either (1) directly decrease HTT expression by suppressing HTT promoter activity or (2) indirectly decrease HTT expression by increasing the promoter activity of HTT-AS, the gene antisense to HTT that appears to inhibit expression of HTT.
We developed and employed a high throughput screen for modifiers of HTT and HTT-AS promoter activity using luminescent reporter HEK293 cells; of the 52,041 compounds tested, we identified 898 replicable hits. We used a rigorous stepwise approach to assess compound toxicity and the capacity of the compounds to specifically lower huntingtin protein in 5 different cell lines, including HEK293 cells, HD lymphoblastoid cells, mouse primary neurons, HD iPSCs differentiated into cortical-like neurons, and HD hESCs. We found no compounds which were able to lower huntingtin without lowering cell viability in all assays, though the potential efficacy of a few compounds at non-toxic doses could not be excluded.
SEQUENCE No. (1, 2, 3, etc.); […] (e.g., Cells, Incubation, Reagent, etc.); VALUE and DESCRIPTION.
1; Reagent; 4 uL; 2,500 Hek293 luciferase reporter cells per wells
3; Compound; 23 nL; Control inhibitor / compound library
5; Reagent; 2.5 uL; Firefly Luc reagent; Dual-Glo Luciferase Reporter Assay System (Promega)
6; Time; 10 min; room temperature incubation
7; Detection; Luminescence; FLuc
NOTES (numbers refer to sequence above)
1; High-throughput screening, measuring luminescence from a Hek293 luciferase reporter, was performed in 1,536 well white-walled tissue-culture treated plates. 2,500 cells were plated in 4 uL of Opti-MEM per well using a Multidrop Combi Reagent Dispenser (ThermoFisher).
2; Assay plates were cultured for 24 hours.
3; Control inhibitor (PTC124; final concentration of 50 uM) and compound library (at final concentrations of 460 nM - 57.5 uM) were added to the assay plate using the Kalypsis Pintool Robotic System equipped with 1536 pinheads.
4; Cells were then incubated for 24 hours at 37C prior to luminescence measurements.
5; In all cases, luminescence was measured using the Dual-Glo Luciferase Reporter Assay System (Promega) following the manufacturer's instructions.
6; Room temperature incubation.
7; Luminescence signal was obtained using the PerkinElmer ViewLux plate reader. Results were normalized to vehicle control (0% activity) and zero RLU (-100% activity).
Potency means the concentration at half of the fitted maximal effect.

| SMILES | Potency |
| --- | --- |
| CC(C)c1ccc(NC(=O)C2CCN(c3nc(-c4ccc(C(C)C)cc4)no3)CC2)cc1 | 0.0953 µM (active) |
| Cc1ccc2nc(-c3ccncc3)c(Nc3ccccc3C)n2c1 | inactive |
| CCS(=O)(=O)N1CC(CC#N)(n2cc(-c3ncnc4[nH]ccc34)cn2)C1 | inactive |
| Cc1ccc(C)c(N2CCN(C(=O)C3CCN(c4nc(-c5ccc(C(C)C)cc5)no4)CC3)CC2)c1 | 0.239 µM (active) |
| COc1ccc(S(=O)(=O)Nc2cc(-c3cn4ccc(C)cc4n3)ccc2C)cc1OC | inactive |
| FC(F)(F)c1cccc(Nc2nc3nonc3nc2Nc2ccc(Cl)cc2)c1 | 0.379 µM (active) |
| CC(=O)Nc1ccc(S(=O)(=O)Nc2cc(-c3cn4ccccc4n3)ccc2C)cc1 | inactive |
| O=C1C2=C(Nc3ccccc3SC2c2ccc(C(F)(F)F)cc2)c2ccccc21 (stereo not given) | 19 µM (active) |
| CCCS(=O)(=O)NCCc1sc2nc(-c3ccc(F)cc3)nn2c1C | inactive |
| C[n+]1cc2c3c(ccc2c2ccc4cc5c(cc4c21)OCO5)OCO3 | 5.86 µM (active) |
| Cc1ccc(CNC(=O)c2c(Nc3c(C)cccc3C)sc(C(=O)c3ccccc3)c2N)cc1 | 9.53 µM (active) |
| Cc1ccc(C)c(-n2nnc(C(=O)Nc3ccc(Br)cc3)c2C)c1 | inactive |
| Cc1ccccc1C(=O)Nc1nc(-c2ccc(Br)cc2)ns1 | inactive |
| CCc1ccc2c(c1)-c1ccccc1S(=O)(=O)N2CC(=O)N1CCC(C)CC1 | inactive |
| Cc1ccccc1OCc1ccc(-c2nc(C#N)c(NCc3cccnc3)o2)o1 | 19 µM (active) |
| Cc1cc(SCC(=O)Nc2nsc(-c3ccc(C(C)(C)C)cc3)n2)nc2ccccc12 | inactive |
| Cc1ccc(-n2ncc3c(N(C)Cc4ccccc4)ncnc32)cc1 | inactive |
| CCC(=O)N1CCc2cc(S(=O)(=O)NCCC(=O)Nc3ccc(CC)cc3)ccc21 | inactive |
| CC(C)Oc1ccc(C(=O)N(Cc2ccco2)c2ccccn2)cc1 | inactive |
| O=C(NCc1cccc(Cl)c1)C1CCCN(c2nn3cc(-c4ccc(F)cc4)nc3s2)C1 (stereo not given) | 12 µM (active) |

| SMILES | Potency |
| --- | --- |
| CCOc1ccc(Nc2ncnc3c2nc2n3CCCCC2)cc1 | inactive |
| CCN(CCCNC(=O)c1cc2cc3ccc(C)cc3nc2s1)c1ccccc1 | inactive |
| CCS(=O)(=O)c1ncc(Cl)c(C(=O)N(Cc2ccccc2)c2ccc(OC)cc2)n1 | 10.7 µM (active) |
| O=C(Nc1cccc(Cl)c1)c1c(NC(=O)C(F)(F)F)sc2c1CCCC2 | 4.26 µM (active) |
| O=C(c1ccc2c(c1)N(Cc1ccccc1)C(=O)c1ccccc1S2(=O)=O)N1CCCCCC1 | inactive |
| Cc1ccc(C)c(OCCCC(C)(C)C(=O)O)c1 | inactive |
| Cc1cccc(N2CCN(C(=O)c3ccc(NC(=O)c4nsc5ccccc45)cc3)CC2C)c1 (stereo not given) | inactive |
| CC(=O)c1cccc(NS(=O)(=O)c2cccc(S(=O)(=O)c3ccc(Br)cc3)c2)c1 | 26.9 µM (active) |
| CC[C@@H]1C(=O)N(C)c2cnc(Nc3ccc(C(=O)NC4CCC(N5CCN(CC6CC6)CC5)CC4)cc3OC)nc2N1C(C)C (stereo not given in full) | inactive |
| CO[C@H]1C=CC=C(C)C(=O)NC2=CC(=O)C(NCCN(C)C)=C(C[C@@H](C)C[C@H](OC)[C@@H](O)[C@@H](C)C=C(C)[C@@H]1OC(N)=O)C2=O | inactive |
| O=C(CCCCCCNC(=O)c1cnc(N(c2ccccc2)c2ccccc2)nc1)NO | inactive |
| Cc1cccc(C2C=C(c3ccc(F)cc3)Nc3nc4ccccc4n32)c1 (stereo not given) | inactive |
| Cc1cc(C)c(NS(=O)(=O)c2ccc(-c3cnc(C4CC4)o3)cc2)c(C)c1 | 0.675 µM (active) |
| CCOC(=O)C1CCN(C(=O)Cn2c(-c3cccs3)cc3cc(Cl)ccc32)CC1 | inactive |
| C=Cc1ccc(Cn2c(C(=O)O)c(CNCc3ccccc3)c3ccc(C)cc32)cc1 | 21.3 µM (active) |
| Cc1cc(NC(=O)c2cc(-c3ccc(Cl)cc3)on2)nn1Cc1ccc(Cl)cc1 | inactive |
| CC(C)[C@H](C(=O)Nc1ccc(C(=O)NO)cc1)c1ccccc1 | inactive |
| CCN(Cc1ccccc1)C(=O)c1cc(-c2ccccc2)n[nH]1 | inactive |
| COc1ccc(-n2c(/C=C/c3cccc4ccccc34)nc3ccccc3c2=O)cc1Cl | inactive |
| O=C(c1ccc(CS(=O)c2ccccc2Cl)o1)N1CCN(c2cccc(C(F)(F)F)c2)CC1 (stereo not given) | 3.38 µM (active) |
